{"source": "PubChem BioAssay (EPA / NIEHS)", "note": "Active and inactive are the calls of the source. The calls were made as follows: active = hit-call score of the fitted dose curve at least 0.9, where 1 is the maximum; inactive = score below 0.9."}
{"test": "ATG_M_19_CIS: Attagene CIS-FACTORIAL HepG2 Assay for M19 Transcription Factor (Internal Marker) (AID 2282939)", "details": "HepG2 Attagene CIS-FACTORIAL M19 internal marker reporter; actives raise or lower the signal", "description": "ATG_CIS is a cell-based, multiplexed-readout assay that uses HepG2, a human liver cell line, with measurements taken at 24 hours after chemical dosing in a 24-well plate.ATG_M_19_CIS is one of 52 assay component(s) measured or calculated from the ATG_CIS assay. It is designed to make measurements of mRNA induction, a form of inducible reporter, as detected with fluorescence intensity signals by Reverse transcription polymerase chain reaction (RT-PCR) and Capillary electrophoresis technology.Data from the assay component ATG_M_19_CIS was analyzed into 1 assay endpoint. This assay endpoint, ATG_M_19_CIS, was analyzed with bidirectional fitting relative to DMSO as the negative control and baseline of activity. Using a type of inducible reporter, measures of mRNA for gain or loss-of-signal activity can be used to understand the background control at the transcription factor-level as they relate to the gene . Furthermore, this assay endpoint can be referred to as a secondary readout, because this assay has produced multiple assay endpoints where this one serves a background control function. To generalize the intended target to other relatable targets, this assay endpoint is annotated to the background measurement intended target family, where the subfamily is internal marker.\nHuman liver HepG2 cells are transiently transfected with multiple reporter transcription units (MRTUs) in 6-well plates using FuGene 6 reagent (Roche; 3 ml FuGene/1 mg DNA). The MRTU constructs are regulated by a cis-regulating element (promoter). […] A major difference between the CIS and TRANS system is that in CIS activities of endogenous TFs are measured, whereas the TRANS assay evaluates changes in activities of exogenous, chimeric NR-Gal4 proteins. […] At the end of 24 hour incubation, total RNA was isolated using TriZol reagent (Invitrogen). The isolated RNA is then reverse-transcribed using oligo(dT) primer and Mo-MLV reverse transcriptase (Invitrogen) with DNAse I (Ambion) treatment for 30 min. The one-tenth of the produced cDNA was amplified by PCR using Taq DNA polymerase (Invitrogen) and two reporter sequence-specific primers. The PCR products were fluorescently labeled by primer extension with 6-arboxyfluorescein (6-FAM) 5'-labeled reporter sequence-specific primer (2 min at 95 C, 20 s at 68 C and 10 min at 72 C) and these products were digested with 5U of HpaI (New England Biolabs) for 2h at 37 C. The fragments were purified using Qiaquick PCR columns (Qiagen), analyzed on an ABI 3130xL genetic analyzer (Applied Biosystems) with peak positions identified by using a set of X-rhodamine (ROX)-labeled MapMarker1000 molecular weight standards (BioVentures). The raw capillary electrophoresis data was processed using Attagraph software (Attagene)."}
{"smiles": "Cc1cccc(N)c1", "outcome": "inactive"}
{"smiles": "CC(C)(C)N(NC(=O)c1ccc(Cl)cc1)C(=O)c1ccccc1", "outcome": "inactive"}
{"smiles": "COP(=O)(CCC(=O)NCO)OC", "outcome": "inactive"}
{"smiles": "CC(O)C#N", "note": "(stereo not given)", "outcome": "inactive"}
{"smiles": "c1ccc(OP(Oc2ccccc2)Oc2ccccc2)cc1", "outcome": "inactive"}
{"smiles": "Cc1ccc(C(=O)Cl)cc1", "outcome": "inactive"}
{"smiles": "C=CC(=O)OCC(F)(F)C(F)F", "outcome": "inactive"}
{"smiles": "CC(Cc1ccc(OCC(=O)O)cc1)NCC(O)c1csc(C(F)(F)F)n1", "note": "(stereo not given)", "outcome": "inactive"}
{"smiles": "CCNc1nc(Cl)nc(NC(C)(C)C)n1", "outcome": "inactive"}
{"smiles": "O=C(O)C(F)(F)OC(F)(F)C(F)(F)OC(F)(F)F", "outcome": "inactive"}
{"smiles": "O=C(CBr)OCc1ccccc1", "outcome": "inactive"}
{"smiles": "CCOP(=S)(OCC)SCS(=O)(=O)CC", "outcome": "inactive"}
{"smiles": "CCCCOCCOP(=O)(OCCOCCCC)OCCOCCCC", "outcome": "inactive"}
{"smiles": "CO/N=C(/C(=O)OC)c1ccccc1COc1ccccc1C", "outcome": "inactive"}
{"smiles": "N#Cc1cc([N+](=O)[O-])ccc1N", "outcome": "inactive"}
{"smiles": "NNC(N)=S", "outcome": "inactive"}
{"smiles": "O=[N+]([O-])c1ccc(Cl)c(Cl)c1", "outcome": "inactive"}
{"smiles": "COP(N)(=S)OC", "outcome": "inactive"}
{"smiles": "CCOS(=O)(=O)OCC", "outcome": "inactive"}
{"smiles": "[N-]=[N+]=[N-]", "outcome": "inactive"}
{"smiles": "N#Cc1ccc(O)cc1", "outcome": "inactive"}
{"smiles": "O=S(=O)(c1ccc(O)cc1)c1ccc(O)cc1", "outcome": "inactive"}
{"smiles": "Cc1ccc2c(c1N)C(=O)c1ccccc1C2=O", "outcome": "inactive"}
{"smiles": "ClC(Cl)c1ccccc1", "outcome": "inactive"}
{"smiles": "Nc1ccc([N+](=O)[O-])cc1Cl", "outcome": "inactive"}
{"smiles": "Cc1c([N+](=O)[O-])cc2c(c1[N+](=O)[O-])C(C)(C)CC2(C)C", "outcome": "inactive"}
{"smiles": "CC(=O)CCc1ccc2c(c1)OCO2", "outcome": "inactive"}
{"smiles": "O=[N+]([O-])c1ccccc1", "outcome": "inactive"}
{"smiles": "Clc1ccc(Oc2ccccc2)cc1", "outcome": "inactive"}
{"smiles": "O=P(OCC(Br)CBr)(OCC(Br)CBr)OCC(Br)CBr", "note": "(stereo not given)", "outcome": "inactive"}
{"smiles": "O=S(=O)(F)C(F)(F)C(F)(F)C(F)(F)C(F)(F)C(F)(F)C(F)(F)C(F)(F)C(F)(F)F", "outcome": "inactive"}
{"smiles": "CC(Cl)CN(C)C", "note": "(stereo not given)", "outcome": "inactive"}
{"smiles": "CC(C)(C)c1ccccc1OP(=O)(Oc1ccccc1)Oc1ccccc1", "outcome": "inactive"}
{"smiles": "Cc1cc(C)c(C(=O)P(=O)(c2ccccc2)c2ccccc2)c(C)c1", "AC50": "61.5 µM (active)"}
{"smiles": "FC(F)(F)C(F)(C(F)(F)F)C(F)(F)C(F)(F)CC1CO1", "note": "(stereo not given)", "outcome": "inactive"}
{"smiles": "O=C(O)C(F)(OC(F)(F)C(F)(F)C(F)(F)F)C(F)(F)F", "note": "(stereo not given)", "outcome": "inactive"}
{"smiles": "CCOP(=S)(OCC)SCn1nnc2ccccc2c1=O", "outcome": "inactive"}
{"smiles": "OCC1CO1", "note": "(stereo not given)", "outcome": "inactive"}
{"smiles": "CCCCN(CCCC)N=O", "outcome": "inactive"}
{"smiles": "N#C/C=C/c1ccccc1", "outcome": "inactive"}
